More than one record can exist for a structure, and the calls need not agree. Calls of active or inactive are those of the source. How the source made its calls: active means hit-call score of the fitted dose curve at least 0.9, where 1 is the maximum; inactive means score below 0.9.
Experiment: ATG_AP_1_CIS: Attagene CIS-FACTORIAL HepG2 Assay for human Activator Protein 1 (AP-1) (AID 2282931)
Conditions: HepG2 Attagene cis-factorial AP-1 reporter mRNA; actives raise or lower the signal
Protocol: ATG_CIS is a cell-based, multiplexed-readout assay that uses HepG2, a human liver cell line, with measurements taken at 24 hours after chemical dosing in a 24-well plate.ATG_AP_1_CIS is one of 52 assay component(s) measured or calculated from the ATG_CIS assay. It is designed to make measurements of mRNA induction, a form of inducible reporter, as detected with fluorescence intensity signals by Reverse transcription polymerase chain reaction (RT-PCR) and Capillary electrophoresis technology.Data from the assay component ATG_AP_1_CIS was analyzed into 1 assay endpoint. This assay endpoint, ATG_AP_1_CIS, was analyzed with bidirectional fitting relative to DMSO as the negative control and baseline of activity. Using a type of inducible reporter, measures of mRNA for gain or loss-of-signal activity can be used to understand the reporter gene at the transcription factor-level as they relate to the gene FOS and JUN. Furthermore, this assay endpoint can be referred to as a primary readout, because this assay has produced multiple assay endpoints where this one serves a reporter gene function. To generalize the intended target to other relatable targets, this assay endpoint is annotated to the dna binding intended target family, where the subfamily is basic leucine zipper.
Human liver HepG2 cells are transiently transfected with multiple reporter transcription units (MRTUs) in 6-well plates using FuGene 6 reagent (Roche; 3 ml FuGene/1 mg DNA). The MRTU constructs are regulated by a cis-regulating element (promoter). […] A major difference between the CIS and TRANS system is that in CIS activities of endogenous TFs are measured, whereas the TRANS assay evaluates changes in activities of exogenous, chimeric NR-Gal4 proteins. […] At the end of 24 hour incubation, total RNA was isolated using TriZol reagent (Invitrogen). The isolated RNA is then reverse-transcribed using oligo(dT) primer and Mo-MLV reverse transcriptase (Invitrogen) with DNAse I (Ambion) treatment for 30 min. The one-tenth of the produced cDNA was amplified by PCR using Taq DNA polymerase (Invitrogen) and two reporter sequence-specific primers. The PCR products were fluorescently labeled by primer extension with 6-arboxyfluorescein (6-FAM) 5'-labeled reporter sequence-specific primer (2 min at 95 C, 20 s at 68 C and 10 min at 72 C) and these products were digested with 5U of HpaI (New England Biolabs) for 2h at 37 C. The fragments were purified using Qiaquick PCR columns (Qiagen), analyzed on an ABI 3130xL genetic analyzer (Applied Biosystems) with peak positions identified by using a set of X-rhodamine (ROX)-labeled MapMarker1000 molecular weight standards (BioVentures). The raw capillary electrophoresis data was processed using Attagraph software (Attagene).

Compound	AC50	outcome
O=C1c2ccccc2C(=O)c2c(O)c(O)cc(O)c21	19.8 µM (active)	
COC(O)c1ccccc1 (stereo not given)		inactive
NCc1cccc(CN)c1		inactive
CC1COCc2cc3c(cc21)C(C)(C)C(C)C3(C)C (stereo not given)	79.4 µM (active)	
FCOC(C(F)(F)F)C(F)(F)F		inactive
CN(C)c1ccc(C(=C2C=CC(=[N+](C)C)C=C2)c2ccccc2)cc1	0.472 µM (active)	inactive
CCC(C)c1nccnc1OC (stereo not given)		inactive
O=C(Nc1cccc([N+](=O)[O-])c1)c1cc2ccccc2cc1O	2.31 µM (active)	
FC1(F)C=CC(F)(F)C1(F)F		inactive
CN(CCO)S(=O)(=O)C(F)(F)C(F)(F)C(F)(F)C(F)(F)C(F)(F)C(F)(F)C(F)(F)C(F)(F)F		inactive
CCC(=O)C=Cc1ccc(OC)cc1		inactive
Cc1ccc(C)c(S(=O)(=O)O)c1		inactive
C=CCOCC(CO)(CO)CO		inactive
O=C(O)C(F)(F)OC(F)(F)C(F)(F)OC(F)(F)C(F)(F)OC(F)(F)C(F)(F)C(F)(F)C(F)(F)F		inactive
FC(F)(F)C1(F)C(F)(F)C(F)(F)C(F)(F)C1(F)F		inactive
NC(=NCCCCCCN=C(N)/N=C(\N)Nc1ccc(Cl)cc1)/N=C(\N)Nc1ccc(Cl)cc1	49.5 µM (active)	inactive
O=S(=O)(O)c1ccc2cc(O)ccc2c1		inactive
CCCCCCc1ccc(N)cc1		inactive
O=C1OC(=O)C(F)(F)C1(F)F		inactive

Compound	AC50	outcome
CC(C)C=O	61.2 µM (active)	inactive
CC(C)(c1ccc(Oc2ccc(N)cc2)cc1)c1ccc(Oc2ccc(N)cc2)cc1		inactive
CCCCN(C)C		inactive
CC(=O)Nc1ccc(S(N)(=O)=O)cc1		inactive
OCCN1CN(CCO)CN(CCO)C1		inactive
c1ccc2c(c1)CCC2		inactive
Cc1ccccc1OCC(=O)O		inactive
O=C(F)C(F)(F)C(F)(F)C(F)(F)C(F)F		inactive
CCN(CCC#N)c1ccccc1		inactive
Brc1ccc(Oc2ccc(Br)cc2Br)cc1		inactive
CCCCCCOC(=O)c1ccc(O)cc1	50.4 µM (active)	
O=C1Cc2ccccc2N1c1c(Cl)cccc1Cl		inactive
O=C(OC(=O)C(F)(F)C(F)(F)F)C(F)(F)C(F)(F)F		inactive
c1cc2cccc3c4cccc5cccc(c(c1)c23)c54		inactive
Cc1ccccc1C(OCCN(C)C)c1ccccc1 (stereo not given)		inactive
CC=O		inactive
CC[N+](CC)(CC)Cc1ccccc1		inactive
CCCCCc1ccc(O)cc1		inactive

From PubChem BioAssay (EPA / NIEHS)
